The record followed here is PubChem BioAssay AID1347430 (National Center for Advancing Translational Sciences (NCATS), 2020).

Structures are written as SMILES. About 130 (0.14%) of roughly 91,000 compounds were called active. Roughly 3% stayed inconclusive and do not appear here. Calls come from the whole dose curve; as a rule, active = well fitted inhibition curve with a large enough effect; inconclusive = small, poorly fitted or top-dose-only effect; inactive = flat fitted curve, though single readings scatter. The list comes from a sample in which actives are over-represented; it also holds similar structures and randomly drawn compounds. Entries that show only a call come without a potency.
Potency is the fitted concentration of half-maximal effect.

In this experiment the test system is Uracil-DNA glycosylase. Briefly: Primary qHTS assay for inhibitors of Activation Induced Cytidine Deaminase (AID): UDG Counterscreen signal. Note: nearly all actives have a fitted effect of over 65% in size. The note with it: FRET deamination/UDG coupled assay, UDG read, 4 h; series mostly up to 115 µM. The source says: Assay Provider (PI) Patricia Gearhart Ph.D.
National Institute on Aging
National Institute of Health (NIH), Bethesda, MD
Assay Provider (PI) Rahul Kohli Ph.D.
Perelman School of Medicine
University of Pennsylvania, Philadelphia, PA
Activation-Induced Deaminase (AID) is a cytosine deaminase which converts cytosine into uracil within stretches of ssDNA. The presence of uracil in DNA initiates a cascade of mutagenic DNA repair to introduce point mutations and DNA double strand breaks. Specific targeting of AID to the immunoglobulin heavy chain loci (Igh) promotes mutagenesis in the antibody variable region for somatic hypermutation (SHM) or switch regions leading to class switch recombination (CSR). However, AID also plays a role in accumulating unnecessary mutations across the genome. Mis-targeting of AID results in the initiation of tumor development and leads to greater drug resistance among cancer cells when continually expressed. To identify an AID inhibitor, a small molecule library will be screened in collaboration with NCATS core facility at NIH. To confirm biological function, inhibitors will be examined in an in vitro murine B-cell activation assay and subsequent secondary validation screens. Top molecules will be further screened to identify inhibitory efficacy against a wild type primary splenocytes assay. Using these approaches, we hope to identify a small molecule with great efficacy and low toxicity for use as a molecular probe to further characterize AID's intricacies, or even as a therapeutic.
A FRET based analysis of cytosine deamination, was developed to identify potential inhibitors of AID catalytic activity. This screen has two signal output, Read 1 evaluates the AID inhibition response. The second readout (Read 2) evaluates UDG response and is uses as a counterscreen to exclude false positive inhibitors. Inhibition in AID and inactivity in the UDG signal is the desired outcome for this assay.
SEQUENCE No. (e.g., 1, 2, 3, etc.); […] (e.g., Cells, Incubation, Reagent, etc.); VALUE; DESCRIPTION
1a; Reagent; 3 uL; [4/3x] 1 uM AID/2.67 U/mL UDG
1b; Reagent; 3 uL; 2 U/mL UDG
1c; Reagent; 3 uL; 1 uM AID
2a; Compound; 46 nL; Follow-up plates (0.64 uM - 10 mM)
2b; Control; 46 nL; ATA ([…] - 10 mM)
3; Time; 10 min; incubation at room temperature
5; Time; 4 hr; incubation at room temperature
6; Reagent; 4 uL; [2x] 250 mM NaOH
7; Time; 15 sec; centrifuge at 1000 rpm
8; Time; 30 min; incubation at room temperature
9a; Detection; fluorescence (Read 1: AID); EnVision (PerkinElmer) plate reader, 540 excitation and 590 emission filters
9b; Detection; fluorescence (Read 2: UDG); EnVision (PerkinElmer) plate reader, 560 excitation and 665 emission filters
NOTES (numbers refer to sequence above)
1a; Reagents were dispensed in a medium-binding black solid-bottom Greiner plates (789176F) using a BioRptr liquid dispenser. Dispense 3 uL of [4/3x] 1 uM AID (provided by Kohli lab) and [4/3x] 2 U/mL UDG (NEB M0280L) into columns 1, 2, 5 to 48.
1b; Dispense 3 uL of [4/3x] 2 U/mL UDG into column 3.
1c; Dispense 3 uL of [4/3x] 1 uM AID into column 4.
2a; Compound (7-points [uM] (0.64; 3.2; 16; 80; 400; 2,000; 10,000; 20,000) double pin-transferred (Dip Factor = 2) using the Kalypsys (Wako USA) pintool equipped with a 1536 pinhead for a final concentration range of 7.32 nM - 114 uM.
2b; 10 mM Aurintricarboxylic Acid (Sigma A1895) (ATA, 8-point, n = 2, 1:2.5 dilution in column 2) double pin-transferred (Dip Factor = 2) using the Kalypsys (Wako USA) pintool equipped with a 1536 pinhead for a [final] range of 186 nM - 114 uM.
3; Room temperature incubation.
4; Dispense 1 uL of substrate mixture from the Kohli lab [4x] […] DJC20 and [4x] 250 nM DJC23 into columns 1 to 48 .
5; Room temperature incubation.
6; Dispense 4 uL of substrate mixture [2x] 250 mM NaOH into columns 1 to 48.
7; Centrifugation step to remove bubbles.
8; Room temperature incubation
9a; Fluorescence signal (column label AID) was read using the EnVision plate reader. […]
(qHTS replaces the single test concentration by a dilution series.)
Turning to `O=C(CCC1CCCC1)N1CCN(CC2CC=CCC2)CC1` (stereo unspecified), the Potency result was “inactive”.
To `COc1ccccc1NC(=O)CSc1nc2c(=O)[nH]cnc2n1-c1ccccc1` belongs “inactive”.
For the molecule `O=[N+]([O-])c1cc(S(=O)(=O)Nc2ccccc2NS(=O)(=O)c2cccs2)ccc1Cl`, the Potency result is “inactive”.
Take `Cn1nc(C(=O)OCC(=O)N(Cc2ccccc2)C(C)(C)C)c2ccccc2c1=O`: the Potency result was “inactive”.
With `CCOc1ccc(-c2csc(-c3ccc(Cl)cc3)n2)cc1` the entry was “inactive”; with `O=C(O)c1cccnc1SC(F)(F)F`, “inactive”; with `COC(=O)Cn1cnc2c(sc3nc(C4CCCCC4)c4c(c32)CCC4)c1=O`, “inactive”.
As to `Cc1ccc(NC(=O)c2ccc(Cl)cc2N2CCCC2=O)cc1`, the Potency result was “inactive”.
With `Cc1ccc(C(CNC(=O)c2cc(-c3ccccc3)on2)N2CCC(C)CC2)o1` (stereo unspecified) the entry was “inactive”; with `COc1ccc(Cl)cc1COc1ccccc1C#N`, “inactive”.
Take `CCN(CC)C(=O)CNC(=O)c1cc2ccccc2c(OC)n1`: the Potency result is “inactive”.
Regarding `O=C(COC(=O)Cc1n[nH]c(=O)c2ccccc12)NCC1CCCO1` (stereo unspecified), the Potency entry is “inactive”.
To `CCCCNC(=O)CCc1c[nH]c2ccccc12` belongs “inactive”; to `Ic1nc[nH]c1I`, “inactive”.
Regarding `O=C(NC1CCCC1)C1CC=CCC1c1nc2ccccc2s1` (stereo unspecified), the Potency entry was “inactive”.
Regarding `CCCCC(CC)CNc1ncnc2sccc12` (stereo unspecified), the Potency result was “inactive”.
To `COc1ccc(CN(Cc2cc(=O)oc3cc(C)c(C)cc23)C2CC2)cc1` belongs “inactive”.
With `Cc1ccc(C(=O)NC(C)C)c(Cl)c1` the entry was “inactive”; with `CCC(Sc1nc2nccnc2c(=O)n1Cc1ccc(OC)cc1)C(=O)NCc1ccc(C)cc1` (stereo unspecified), “inactive”.
As for `Cc1ccc(C(=O)N2CCCc3cc(C(=O)NCCC(C)C)ccc32)cc1`, the Potency result was “inactive”.
`Cc1ccc(-c2nnc(SCC(=O)Nc3cc(C)on3)n2C2CC2)cc1`: the Potency result is “inactive”.
With `Cc1ccc(-c2cnc3ccccc3n2)c(C)c1`, the Potency entry was “inactive”.
To `Cn1c(=O)c2c(ncn2CC(=O)OCc2ccccc2F)n(C)c1=O` belongs “inactive”; to `C=CCn1c(SC(C)C(=O)OC)nc2c1c(=O)[nH]c(=O)n2C` (stereo unspecified), “inactive”.
To `N#C/C(=C/c1ccccc1OC(F)F)c1nc2cc(C(F)(F)F)ccc2s1` belongs “inactive”; to `COc1ccc(CNC(=S)NCC(C)N2CCCCC2C)cc1` (stereo unspecified), “inactive”.
As for `CCNc1nc(-c2cccs2)nc2ccccc12`, the Potency result was “inactive”.
With `CC(=O)Nc1ccc(NC(=O)Nc2ccccc2Cl)cc1` the entry was “inactive”.
On to `Cc1[nH]c2ccccc2c1/C=N/c1sc2c(c1C#N)CCC(C)C2` (stereo unspecified), for which the Potency result was “inactive”.
With `COc1ccc2c(CCNC(=O)CCNc3nc(Cl)nc4nc[nH]c34)c[nH]c2c1` the entry was “inactive”.
To `CC(C)(C)c1ccccc1OCC(=O)Nc1cccc(C#N)c1` belongs “inactive”; to `CN(C)C1(c2nnnn2-c2cccc(C(F)(F)F)c2)CCCC1`, “inactive”.
Consider `O=C(OCC(=O)c1cccs1)c1cccc(O)c1`, for which the Potency result is “inactive”.
Regarding `OC(Cc1c[nH]c2ccccc12)(c1ccccc1)c1ccccc1`, the Potency entry is “inactive”.
Turning to `CCCCCCCc1ccc(-c2ccc(OC)cc2)nc1`, the Potency result was “inactive”.
For the molecule `CCN(CC)S(=O)(=O)c1cc(NC(=O)c2n[nH]c3ccccc23)ccc1C`, the Potency entry is “inactive”.
In the case of `Fc1ccc(NCC23CC4CC(CC(C4)C2)C3)cc1`, the Potency result is “inactive”.
As to `N#Cc1cccc(C(=O)NC(c2ccccc2)c2cccs2)c1` (stereo unspecified), the Potency result is “inactive”.
Turning to `CC(=O)NCc1ccc(C(=O)COc2ccc(C(C)=O)cc2)cc1`, the Potency result is “inactive”.
Consider `Cc1cn2c(=O)cc(COC(=O)COc3ccccc3)nc2s1`, for which the Potency entry is “inactive”.
With `O=C1C(O)=C(c2ccccc2)C(c2ccccc2)N1Cc1ccccn1` (stereo unspecified) the entry was “inactive”.
Regarding `O=C(CSc1nc2ccccc2nc1Cc1ccccc1)N1CCCCC1`, the Potency result was “inactive”.
Take `O=C(Nc1ccc2nc(SCC(=O)N3CCCc4ccccc43)sc2c1)c1ccc(F)cc1`: the Potency result was “inactive”.
For the molecule `C=CCNC(=O)NC(=O)CN(C)Cc1ccc(-c2ccc(Br)cc2)o1`, the Potency entry was “inactive”.
`CCCCc1cnc2c(c1SCC(=O)NCC1CCCO1)c(=O)n(C)c(=O)n2C` (stereo unspecified): the Potency result was “inactive”.
To `COc1cc(C(=O)Nc2ncccc2C)cc(Cl)c1OC(C)C` belongs “inactive”; to `N#Cc1cccnc1NCCC12CC3CC(CC(C3)C1)C2`, “inactive”.
With `Cc1cc(C(=O)O)cc(S(=O)(=O)Nc2ccc(Cl)c3cccnc23)c1C`, the Potency result was “inactive”.
Consider `CN(Cc1ccccc1)c1ncnc2onc(-c3ccc(F)cc3)c12`, for which the Potency result was “inactive”.
Take `Cc1ccccc1OCc1ccc(-c2nc(C#N)c(N3CCCCC3)o2)o1`: the Potency result was “inactive”.
For the molecule `COCCNC(=O)CS(=O)Cc1nc(-c2ccc(C)cc2)oc1C` (stereo unspecified), the Potency entry was “inactive”.
With `COCCNC(=S)NNC(=O)Cc1ccc(OC)c(OC)c1` the entry was “inactive”; with `CC(C)=CC(=O)Nc1ccccc1SC1CCCC1`, “inactive”.
In the case of `CCCN1C=NS(=O)(=O)c2cc(C(=O)NC(C)(C)C)ccc21`, the Potency entry was “inactive”.
In the case of `CC(C)CCNC(=O)COC(=O)c1cc(-c2ccco2)nc2ccccc12`, the Potency result was “inactive”.
With `Cc1ccc(C)c(OCc2ccc(-c3nc(C#N)c(NC(C)C)o3)o2)c1` the figure was 70.8 µM (active).
In the case of `CCCc1cc(=O)oc2c(C)c(OCC(=O)NCc3ccccn3)ccc12`, the Potency result was “inactive”.
To `Cc1nc2ccc(C(=O)NCC(=O)NCC(F)(F)F)cc2nc1C` belongs “inactive”; to `CCc1c(C)sc(NC(=O)c2cccc3ccccc23)c1C#N`, “inactive”; to `COc1ccc(NC(=O)COc2ccc(F)cc2)c2cccnc12`, “inactive”.
Turning to `CCN(C(=O)COc1ncnc2c(Cl)cc(Cl)cc12)c1ccccc1`, the Potency result was “inactive”.
`C/C(=N\NC(=O)C1CC1c1ccccc1)c1ccc(C)c(C)c1` (stereo unspecified): the Potency result was “inactive”.
Regarding `Cc1ccc(-n2c(SCC(=O)Nc3cccc(F)c3)nc3c(=O)[nH]cnc32)cc1`, the Potency entry is “inactive”.
With `CNC(=S)NNC(=O)c1cccc(C)c1`, the Potency entry was “inactive”.
As to `Cc1csc(CNC(=O)c2cnccn2)n1`, the Potency result was “inactive”.
Take `COc1ccc(NS(=O)(=O)c2cc3c4c(c2)CC(=O)N4CCC3)cc1Cl`: the Potency is 89.1 µM (active).
With `Cc1ccc2c(COC(=O)C3CCCO3)cc(=O)oc2c1C` (stereo unspecified), the Potency result was “inactive”.
To `CCCCNc1nc2c(c(=O)[nH]c(=O)n2C)n1CC(O)COC(C)C` (stereo unspecified) belongs “inactive”.
With `CCc1ccccc1N(C)C(=O)C1CCCN(c2ncnc3onc(-c4ccc(F)cc4)c23)C1` (stereo unspecified) the entry was “inactive”; with `CCCc1c(C(=O)OCC)nnc2c(-c3ccc(Cl)cc3)c(C)nn12`, “inactive”.
To `CCCNc1c(NC(=O)C(C)C)c(=O)oc2ccccc12` belongs “inactive”; to `CC1(C)Cc2c(sc(NC(=O)C(N)=O)c2C#N)CO1`, “inactive”.
For the molecule `Cc1cc(=O)oc2c(C)c(OC(C)C(=O)NCCc3ccc(S(N)(=O)=O)cc3)ccc12` (stereo unspecified), the Potency result is “inactive”.
As to `NCc1ccc(CN2CCCCCCC2)cc1`, the Potency result was “inactive”.
For `OC(COCc1ccccc1F)Cn1nnc(-c2cccnc2)n1` (stereo unspecified), the Potency entry is “inactive”.
For `Cc1csc(SCCCOc2ccc(C#N)cc2)n1`, the Potency result is “inactive”.
`CCN(CC)S(=O)(=O)c1ccc([N+](=O)[O-])cc1`: the Potency entry was “inactive”.
For the molecule `Cc1ccccc1C(=O)c1cc2ccccc2o1`, the Potency entry was “inactive”.
`O=C(C1=COCCO1)N1CCN(c2ccccc2)CC1`: the Potency result is “inactive”.
On to `CNCCC(F)(F)F`, for which the Potency entry was “inactive”.
Turning to `COc1cccc2cc(/C=C(/C#N)c3nc4ccccc4[nH]3)oc12`, the Potency result was “inactive”.
With `O=C(O)C(Sc1ccc2ccccc2n1)c1ccccc1` (stereo unspecified), the Potency entry is “inactive”.
Take `CCCc1ccc(OC(=O)c2ccc3c(c2)-c2ccccc2C3=O)cc1`: the Potency entry was “inactive”.
Consider `CS(=O)(=O)Cc1cccc(C(=O)NCc2ccccc2F)c1`, for which the Potency entry is “inactive”.
As to `CCCCn1c(=O)[nH]c(=O)c2c1nc(COC(=O)c1cc(C)ccc1C)n2CCC`, the Potency result is “inactive”.
With `CC(C)COC(=O)c1nn(Cc2ccccc2)c(=O)c2ccccc12` the entry was “inactive”.
